Source: ChEMBL document CHEMBL1157539, “Thousands of chemical starting points for antimalarial lead identification” (Nature, 2010)

Test system: Plasmodium falciparum
Assay: GSK_TCMDC: Inhibition of Plasmodium falciparum Dd2 in whole red blood cells, using parasite LDH activity as an index of growth. Test compounds present at 2uM
Format: functional

Row | Structure (SMILES) | Inhibition
1 | O=C(Nc1ccc(OC2CCN(Cc3ccsc3)C2)c(Cl)c1)c1ccsc1.O=C(O)C(F)(F)F (configuration not stated) | 70%
2 | CCOc1ccc(-c2nc(NC(=O)Cc3cccc(OC)c3)sc2C)cc1 | 28%
3 | FC(F)(F)c1ccc2[nH]c(-c3ccc(-c4ccc(CN5CCN(c6ccncc6)CC5)cc4)cc3)nc2c1.O=C(O)C(F)(F)F | 99%

Test system: HepG2
Assay: GSK_TCMDC: Percent inhibition of human HepG2 cell line. Test compounds present at 10uM.
Format: functional

Row | Structure (SMILES) | Inhibition
4 | CCCC(C)Nc1nc(C)cc(N[C@@H](CC(C)C)C(=O)NCCc2ccccc2)n1.O=C(O)C(F)(F)F (some centres not stated) | 9%
5 | Cc1c(CNCCCNc2cc(=O)c3ccccc3[nH]2)sc(C(F)=C(F)F)c1Br.Cl | 7%
6 | COC(=O)CCn1c(C2CCN(CC3CCC(NC(=O)/C=C/c4ccc(Cl)c(Cl)c4)CC3)CC2)nc2ccccc21 (configuration not stated) | 14%
7 | COc1cccc2cc(C(=O)N[C@@H](CC(C)C)C(=O)N[C@H](C=NN3CCOC3=O)Cc3ccccc3)oc12 | 6%
8 | COc1ccc(CN2C(=S)N(Cc3ccccc3)C(=O)C2CC(=O)Nc2ccccc2)cc1OC (configuration not stated) | 6%
9 | CC(C)COc1ccc(Cl)cc1Cc1ccc(-c2nc3ccc(C(F)(F)F)cc3[nH]2)o1 | 14%
10 | CNC(=O)c1cnc(Nc2ccc(N3CCOCC3)cc2)nc1Nc1cccc(O)c1.O=C(O)C(F)(F)F | 23%
11 | Cc1nc(-c2ccc(-c3ccc(C(=O)Nc4ccc(I)c(OCCN5CCCC5)c4)cc3)c(C)c2)no1.Cl | 96%
12 | COc1ccc(CCNCCCCCCNCCc2ccc(-c3ccccc3)cc2)cc1OC.Cl | 100%
13 | O=C(NCCCCN1CCC(c2ccc3c(c2OCCCO)CCCC3)CC1)c1ccc(-c2ccc(C(F)(F)F)cc2)cc1 | 98%
14 | CN(C)CC(O)C(c1ccccc1)c1ccc(Cl)cc1.O=C(O)CCC(=O)O (configuration not stated) | 4%
15 | CN1CCCN(Cc2cccc(-c3cccc(NC(=O)c4ccc(C#N)cc4)c3)c2)CC1.O=C(O)C(F)(F)F | 7%
16 | COc1cc2c(cc1OC)-c1cc(=Nc3c(C)cc(C)cc3C)n(C)c(=O)n1CC2.Cl | 14%
17 | O=C(Nc1cc(C(F)(F)F)ccc1Cl)c1ccc(Cn2cc(Br)cn2)cc1 | 24%
18 | CC(C)(C)c1nn(-c2ccccc2)c2[nH]c(=O)c(CNC3CCCCC3)cc12 | 6%
19 | COc1ccc2nc3cc(Cl)ccc3c(Nc3ccc(O)c(CNC(C)C)c3)c2c1 | 5%
20 | CC[C@H](C)CNC(=O)c1cncc(-c2cccc(CNC3Cc4ccccc4C3)c2)c1.O=C(O)C(F)(F)F | 5%

Row | Structure (SMILES) | Inhibition
21 | COc1ccc(CCN(C)CCCCc2ccc(NC(=O)c3cccc4c(=O)c5cc(F)ccc5sc34)cc2)cc1OC | 98%
22 | Cc1ccc(Oc2ccc(CNc3nc(Nc4cccc(F)c4)nc(Nc4cccc(F)c4)n3)cc2)cc1 | 0%
23 | CN(C)CCN(C)Cc1cccc(-c2ccc3c(Nc4ccc(F)cc4Cl)ccnc3c2)c1 | 53%
24 | CCCC(=O)NC(c1ccc(C)cc1)c1ccc2cccnc2c1O (configuration not stated) | 52%
25 | Cc1cc(N)c2cc(NC(=O)c3cccc(C(=O)Nc4ccc5nc(C)cc(N)c5c4)c3)ccc2n1.Cl | 9%
26 | Cl.O=c1cc(NCCCNCc2scc(I)c2I)[nH]c2ccccc12 | 0%
27 | O=C(Nc1cccc(CN2CCN(Cc3cccc(O)c3)CC2)c1)c1cc2ccccc2s1.O=C(O)C(F)(F)F | 13%
28 | CC(C)(C)c1ccc(NC(=O)c2cccc(CN3CCCN(Cc4ccsc4)CC3)c2)cc1.O=C(O)C(F)(F)F | 33%
29 | CN(C)c1ccc(N2C(N)=NC(N)=NC23CCCC3)cc1.Cl | 1%
30 | Cc1cccc(C)c1CNc1ccnc2cc(Br)ccc12.Cl | 24%
31 | CS(=O)(=O)CCNCc1cccc(-c2cc3c(Nc4ccc(OCc5ccccc5)cc4)ncnc3cn2)c1.Cl | 3%
32 | NC1=NC(Cc2ccccc2)(c2ccncc2)C(=O)N1CCCc1ccccc1 (configuration not stated) | 1%
33 | CO/N=C(\C)c1ccc2c(c1)CCN(CCC1CCC(NC(=O)/C=C/c3ccc(F)cc3)CC1)CC2.Cl (configuration not stated) | 45%
34 | Cc1ccc(-n2cc(CNCCCn3ccnc3)c(-c3cccc(C)c3)n2)cc1 | 9%
35 | COc1ccc(CN(C)CCOc2ccc(NC(=O)c3cccc4c(=O)cc(-c5ccccc5)[nH]c34)cc2)cc1OC | 13%
36 | O=C(/C=C/c1ccc(Cl)c(Cl)c1)NCCCCCCN1CCCN(C(=O)Nc2ccc(Cl)c(C(F)(F)F)c2)CC1 | 25%
37 | CC(=O)Nc1cccc(Nc2nccc(Nc3ccc(Oc4ccccc4)cc3)n2)c1.Cl | 15%
